Data taken from PubChem BioAssay (Tox21).
Inconclusive results are not listed. Active and inactive are the calls of the source. Unless noted, calls come from the whole dose curve; as a rule, active = well fitted curve in the direction sought with a large enough effect in the repeat runs; inconclusive = weak or mixed curves; inactive = no such curve, though single readings can be large; an effect the other way counts as inactive or inconclusive.

Key:
[1] = qHTS assay to identify aromatase inhibitors - cell viability counter screen (AID 743084);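 note: cells stimulated with testosterone during compound exposure; nearly all actives have a fitted effect of over 55% in size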; note: potency is the fitted concentration of half-maximal effect
[2] = qHTS assay to identify small molecule that activate the aryl hydrocarbon receptor (AhR) signaling pathway - cell viability counter screen (AID 743086);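 note: HepG2 liver cells carrying the AhR DRE luciferase reporter; series mostly up to about 70 µM; nearly all actives have a fitted effect of over 45% in size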
Outline: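 HepG2-AhR-luc (HG2L7.5c1) cells, 4000/well, treated 24 h at 37 C with compound; viability measured as CellTiter-Fluor fluorescence after 30 min in the same wells as the luciferase read.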

[3] = qHTS assay to identify small molecule antagonists of the peroxisome proliferator-activated receptor gamma (PPARg) signaling pathway - cell viability counter screen (AID 743194); conditions: Potency: co-treated with 50 nM rosiglitazone; note: nearly all actives have a fitted effect of over 55% in size
Outline: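 Cytotoxicity counter screen in PPARg-bla HEK293H cells, same wells as reporter assay. Compounds plus 50 nM rosiglitazone (final) for 17 h at 37 C, then viability read by CellTiter-Glo luminescence.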

[4] = qHTS assay for small molecule agonists of the antioxidant response element (ARE) signaling pathway (AID 743202; active = well fitted activation curve with a large enough effect in the signal ratio in the repeat runs, not every such curve was filed as active; the % refers to the signal ratio)
Outline: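 Agonist mode reporter screen: HepG2 cells with ARE-controlled beta-lactamase are incubated with test compounds for 16 h at 37 C, and beta-lactamase activity is measured as fluorescence of cleaved B/G FRET substrate.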

[5] = qHTS assay for small molecule agonists of the antioxidant response element (ARE) signaling pathway - cell viability counter screen (AID 743203; calls by dose curve; note: nearly all actives have a fitted effect of over 55% in size)
Outline: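 Compounds in DMSO were pinned onto ARE-bla HepG2 cells plated 5 hrs earlier at 2,000 cells/well. Sixteen hours later at 37C/5% CO2, CellTiter-Glo was added and luminescence measured after 30 min at room temperature.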

[6] = qHTS assay for small molecule activators of the heat shock response signaling pathway - cell viability counter screen (AID 743209); note: nearly all actives have a fitted effect of over 50% in size
Outline: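 Counter screen for cytotoxicity in HeLa HSE-bla reporter cells. Treatment was 5 h at 37 C; viability was detected by luminescent ATP assay (CellTiter-Glo) in the same wells as the beta-lactamase read.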

[7] = qHTS assay for small molecule activators of the heat shock response signaling pathway (AID 743210; active = well fitted activation curve with a large enough effect in the signal ratio in the repeat runs, with a control signal flat, not every such curve was filed as active; the % refers to the signal ratio;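 note: HeLa cells with beta-lactamase reporter driven by heat shock elements; series mostly up to about 63 µM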)
Outline: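 Quantitative high-throughput format using an engineered HeLa line in which heat shock response elements drive beta-lactamase; after 5 h with compound, cells received a B/G FRET substrate and fluorescence was read.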

[8] = target: Peroxisome proliferator-activated receptor gamma (Homo sapiens) (UniProt P37231); assay: qHTS assay to identify small molecule agonists of the peroxisome proliferator-activated receptor gamma (PPARg) signaling pathway (AID 743094; active = well fitted activation curve with a large enough effect in the signal ratio in the repeat runs, not every such curve was filed as active; the % refers to the signal ratio)
Outline: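 Following 5 h plating at 37C, PPARg-bla HEK293H cells receive compound or DMSO for 17 h; fluorescence intensity is recorded after LiveBLAzer B/G loading for 1 h at room temperature.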

[9] = target: Peroxisome proliferator-activated receptor gamma (Homo sapiens) (UniProt P37231); assay: qHTS assay to identify small molecule antagonists of the peroxisome proliferator-activated receptor gamma (PPARg) signaling pathway (AID 743191; calls by dose curve; note: series mostly up to about 63 µM; nearly all actives have a fitted effect of over 30% in size)
Outline: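 GeneBLAzer PPARg UAS-bla HEK293H cells, 5 h post-plating, exposed to compounds 17 h at 37C. LiveBLAzer B/G FRET substrate added for 1 h at room temperature; beta-lactamase reporter read by fluorescence intensity.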

[10] = target: Aryl hydrocarbon receptor (Homo sapiens) (UniProt P35869); assay: qHTS assay to identify small molecule that activate the aryl hydrocarbon receptor (AhR) signaling pathway (AID 743085);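 note: HG2L7.5c1 human HepG2 liver cells with stably integrated DRE-driven firefly reporter; series mostly up to about 70 µM; nearly all actives have a fitted effect of over 15% in size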
Outline: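 HepG2 cells (HG2L7.5c1) stably carrying a firefly luciferase reporter driven by 20 dioxin responsive elements were exposed to compound for 24 h at 37C after a 5 h settling period; luminescence rise (ONE-Glo) indicated activation.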

Measured: Potency

Sequence of Peroxisome proliferator-activated receptor gamma (Homo sapiens) (P37231 whole entry, looked up): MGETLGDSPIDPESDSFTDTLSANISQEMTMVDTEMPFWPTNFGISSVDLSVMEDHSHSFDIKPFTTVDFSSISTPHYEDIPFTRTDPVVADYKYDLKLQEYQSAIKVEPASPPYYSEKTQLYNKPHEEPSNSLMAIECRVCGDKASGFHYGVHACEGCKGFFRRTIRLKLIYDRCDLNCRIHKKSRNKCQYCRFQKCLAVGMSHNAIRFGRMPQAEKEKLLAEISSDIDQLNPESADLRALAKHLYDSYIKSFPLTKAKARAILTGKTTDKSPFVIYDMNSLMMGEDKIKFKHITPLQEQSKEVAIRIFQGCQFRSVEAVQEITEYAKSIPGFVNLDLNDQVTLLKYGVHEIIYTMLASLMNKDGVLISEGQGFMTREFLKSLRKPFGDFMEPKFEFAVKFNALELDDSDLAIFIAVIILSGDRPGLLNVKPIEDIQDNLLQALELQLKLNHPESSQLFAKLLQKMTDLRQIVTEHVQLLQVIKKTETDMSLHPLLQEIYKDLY
Sequence of Aryl hydrocarbon receptor (Homo sapiens) (P35869 whole entry, looked up): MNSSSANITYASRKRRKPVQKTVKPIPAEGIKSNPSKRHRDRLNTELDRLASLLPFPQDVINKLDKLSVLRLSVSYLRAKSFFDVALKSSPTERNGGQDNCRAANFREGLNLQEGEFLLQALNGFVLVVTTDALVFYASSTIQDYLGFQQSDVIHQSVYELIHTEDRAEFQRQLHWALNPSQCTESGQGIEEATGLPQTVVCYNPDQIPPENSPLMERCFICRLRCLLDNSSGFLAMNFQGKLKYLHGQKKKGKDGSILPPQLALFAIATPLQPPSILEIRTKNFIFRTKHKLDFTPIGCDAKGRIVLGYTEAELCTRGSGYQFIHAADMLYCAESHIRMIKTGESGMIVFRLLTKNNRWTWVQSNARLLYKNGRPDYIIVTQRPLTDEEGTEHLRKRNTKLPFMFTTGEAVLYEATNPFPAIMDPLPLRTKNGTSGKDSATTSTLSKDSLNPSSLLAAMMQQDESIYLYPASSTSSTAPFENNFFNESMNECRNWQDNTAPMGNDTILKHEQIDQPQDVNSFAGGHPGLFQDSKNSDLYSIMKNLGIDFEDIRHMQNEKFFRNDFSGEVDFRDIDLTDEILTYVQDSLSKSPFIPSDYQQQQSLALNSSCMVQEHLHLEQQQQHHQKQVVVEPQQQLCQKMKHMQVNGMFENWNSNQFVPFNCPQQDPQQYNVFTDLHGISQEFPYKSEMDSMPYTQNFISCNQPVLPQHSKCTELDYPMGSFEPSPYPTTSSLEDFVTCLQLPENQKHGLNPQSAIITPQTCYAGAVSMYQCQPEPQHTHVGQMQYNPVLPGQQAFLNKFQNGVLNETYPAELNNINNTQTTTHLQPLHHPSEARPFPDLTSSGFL

Nc1cnn(-c2ccccc2)c(=O)c1Cl
not listed: [8] | [9] | [10]
inactive: all other assays above

CCN(CC)c1nc(C)cc(OP(=S)(OC)OC)n1
inactive: [1] | [2] | [8] | [3] | [5] | [6]

Cc1coc2c1CCC(C)C2 (configuration not stated)
inactive: [1] | [2] | [3] | [6] | [7]

CN1CCC(O)(c2ccc(F)cc2)C(C(=O)c2ccc(F)cc2)C1 (configuration not stated)
inactive: [1] | [2] | [8] | [9] | [3] | [5]

C[C@H]1CCC[C@H](O)CCCCCc2cc(O)cc(O)c2C(=O)O1
active: [1] 43.6 µM
inactive: [10] | [2] | [6]

O=C(Cc1ccccc1)OCc1ccccc1
not listed: [10]
inactive: all other assays above
